In PubChem BioAssay (EPA / NIEHS):
The source made the active and inactive calls. The calls were made as follows: active = hit-call score of the fitted dose curve at least 0.9, where 1 is the maximum; inactive = score below 0.9.

Columns and labels:
[1] = ATG_GRE_CIS: Attagene CIS-FACTORIAL HepG2 Assay for human Glucocorticoid Response Elements (GRE) (AID 2282947); settings: HepG2 GRE cis-reporter, Attagene multiplex mRNA; actives raise or lower the signal
Summary of the method: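 Assay uses human hepatoma HepG2 cells transfected with cis-promoter reporter units, exposed 24 h. mRNA from reporters detected by RT-PCR plus capillary electrophoresis; DMSO serves as negative control and baseline.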

[2] = ATG_ISRE_CIS: Attagene CIS-FACTORIAL HepG2 Assay for human Interferon Regulatory Factor 1 (IRF1) binding to an Interferon-Stimulated Response Element (ISRE) (AID 2282948); settings: HepG2 ISRE cis-reporter (Attagene), mRNA transcription readout; actives raise or lower the signal
Summary of the method: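 Transiently transfected HepG2 cells carrying cis-element reporter units, dosed 24 hours. Reporter mRNA quantified by RT-PCR, fluorescent primer extension, HpaI digestion and capillary electrophoresis. Bidirectional fitting relative to DMSO.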

[3] = ATG_M_32_CIS: Attagene CIS-FACTORIAL HepG2 Assay for M32 Transcription Factor (Internal Marker) (AID 2282949); settings: HepG2 Attagene cis-factorial M32 reporter, mRNA; actives raise or lower the signal;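 also: background control marker of the multiplexed CIS panel rather than a real target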
Summary of the method: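 Following 24 h chemical exposure of HepG2 cells transiently expressing cis-promoter reporter constructs, reporter transcript levels were determined by RT-PCR with fluorescent labelling and capillary electrophoresis, then fitted bidirectionally against DMSO.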

[4] = ATG_M_06_CIS: Attagene CIS-FACTORIAL HepG2 Assay for M06 Transcription Factor (Internal Marker) (AID 2282950); settings: HepG2 Attagene CIS-FACTORIAL M06 internal marker reporter; actives raise or lower the signal
Summary of the method: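 Steps: transfect HepG2 with multiplexed cis-element reporter constructs; dose chemical 24 h; extract RNA with DNase treatment; reverse-transcribe, PCR-amplify, 6-FAM label, HpaI digest; separate fragments by capillary electrophoresis. Activity fitted both directions versus DMSO.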

[5] = target: Hypoxia-inducible factor 1-alpha (Homo sapiens) (UniProt Q16665); test: ATG_HIF1a_CIS: Attagene CIS-FACTORIAL HepG2 Assay for human Hypoxia Inducible Factor 1 (HIF1A) (AID 2282951); settings: HepG2 Attagene cis-factorial HIF1a reporter transcription; actives raise or lower the signal
Summary of the method: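 Measures endogenous transcription-factor activity through cis-regulated reporter mRNA in HepG2. Cells dosed 24 h; transcripts quantified by RT-PCR with 6-FAM-labelled products separated by capillary electrophoresis; DMSO serves as negative control.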

[6] = target: Hepatocyte nuclear factor 6 (Homo sapiens) (UniProt Q9UBC0); test: ATG_HNF6_CIS: Attagene CIS-FACTORIAL HepG2 Assay for human Hepatocyte Nuclear Factor 6 (HNF6) (AID 2282952); settings: HepG2 Attagene cis-factorial HNF6 reporter transcription; actives raise or lower the signal
Summary of the method: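 Multiplexed mRNA reporter assay in transfected HepG2; 24 h dosing; RT-PCR plus capillary electrophoresis fluorescence; DMSO-referenced bidirectional curve fitting.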

[7] = ATG_MRE_CIS: Attagene CIS-FACTORIAL HepG2 Assay for human Metal Responsive Element (MRE) (AID 2282954); settings: HepG2 MRE cis-reporter transcription, Attagene multiplex; actives raise or lower the signal
Summary of the method: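 After a 24 h chemical exposure, transiently transfected HepG2 cells yield RNA whose reporter sequences are amplified, FAM-labelled and sized by capillary electrophoresis. Curves are fitted bidirectionally relative to DMSO.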

[8] = ATG_PBREM_CIS: Attagene CIS-FACTORIAL HepG2 Assay for human Phenobarbital-responsive Enhancer Module (PBREM) (AID 2282955); settings: HepG2 PBREM cis-reporter, Attagene multiplexed transcription; actives raise or lower the signal
Summary of the method: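 Fluorescence of labelled reporter cDNA fragments, resolved by capillary electrophoresis, gives mRNA induction in transfected HepG2 cells treated for 24 h; DMSO serves as negative control and baseline.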

[9] = target: Paired box protein Pax-6 (Homo sapiens) (UniProt P26367); test: ATG_Pax6_CIS: Attagene CIS-FACTORIAL HepG2 Assay for human Paired Box 6 (PAX6) (AID 2282956); settings: HepG2 CIS-FACTORIAL PAX6 reporter transcription, RNA readout; actives raise or lower the signal
Summary of the method: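 HepG2 cells transiently transfected with cis-promoter-driven multiplexed reporter units sensing endogenous transcription factor activity; 24 h chemical exposure. Reporter mRNA quantified by RT-PCR, 6-FAM labelling, HpaI digestion and capillary electrophoresis; bidirectional fit versus DMSO baseline.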

[10] = ATG_PXRE_CIS: Attagene CIS-FACTORIAL HepG2 Assay for human Pregnane X Receptor Element (PXRE) (AID 2282957); settings: HepG2 Attagene CIS-FACTORIAL PXRE reporter, mRNA; actives raise or lower the signal
Summary of the method: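 Cells: HepG2, transiently transfected reporter units under cis promoter control. Exposure: 24 h. Detection: reporter mRNA via RT-PCR/CE fluorescence; bidirectional fitting, DMSO-referenced.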

[11] = ATG_PPRE_CIS: Attagene CIS-FACTORIAL HepG2 Assay for human Peroxisome Proliferator-activated Response Element (PPRE) (AID 2282958); settings: HepG2 PPRE cis-element reporter, Attagene transcription factor profiling; actives raise or lower the signal
Summary of the method: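 Cells are first transfected transiently with the multiplexed reporter library, then dosed for 24 h. Total RNA is reverse-transcribed, amplified, fluorescently end-labeled and HpaI-cut before capillary electrophoresis; activity is fitted bidirectionally against DMSO controls.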

[12] = ATG_RORE_CIS: Attagene CIS-FACTORIAL HepG2 Assay for human RAR-related Orphan Receptor Element (RORE) (AID 2282959); settings: HepG2 Attagene cis-factorial RORE reporter, mRNA; actives raise or lower the signal
Summary of the method: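 Cells were HepG2 carrying transfected cis-regulated reporter constructs, dosed for 24 hours. Total RNA was reverse-transcribed and reporter cDNA amplified, fluorescently labeled and sized by capillary electrophoresis. Activity was fitted bidirectionally relative to DMSO.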

[13] = ATG_Sox_CIS: Attagene CIS-FACTORIAL HepG2 Assay for human SRY-box transcription factor (SOX) (AID 2282960); settings: HepG2 Attagene cis-factorial SOX reporter, mRNA; actives raise or lower the signal
Summary of the method: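 Transient MRTU transfection of HepG2; 24 h compound incubation; TriZol RNA, oligo(dT) RT, PCR, 6-FAM primer extension, HpaI cut, CE. Bidirectional fit, DMSO = baseline.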

[14] = target: Transcription factor Sp1 (Homo sapiens) (UniProt P08047); test: ATG_Sp1_CIS: Attagene CIS-FACTORIAL HepG2 Assay for human Specificity Protein 1 (Sp1) (AID 2282961); settings: HepG2 Sp1 cis-reporter transcription, actives raise or lower the signal
Summary of the method: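 Endogenous Sp1 activity was gauged in human liver HepG2 cells bearing transfected reporter units under a cis-regulating promoter. After 24 h dosing, reporter mRNA was quantified by RT-PCR with capillary electrophoresis, and activity fitted bidirectionally versus DMSO.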

[15] = ATG_SREBP_CIS: Attagene CIS-FACTORIAL HepG2 Assay for human Sterol Regulatory Element Binding (SREBP) (AID 2282962); settings: HepG2 Attagene cis-factorial SREBP reporter, mRNA; actives raise or lower the signal
Summary of the method: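 HepG2 cells transiently transfected with multiplexed cis-promoter reporter units sensing endogenous transcription factors; reporter mRNA measured 24 h after dosing by RT-PCR, 6-FAM labeling, HpaI digestion and capillary electrophoresis. Bidirectional fit versus DMSO.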

[16] = target: Signal transducer and activator of transcription 3 (Homo sapiens) (UniProt P40763); test: ATG_STAT3_CIS: Attagene CIS-FACTORIAL HepG2 Assay for human Signal Transducer and Activator of Transcription 3 (STAT3) (AID 2282963); settings: HepG2, Attagene cis-factorial STAT3 reporter transcription; actives raise or lower the signal
Summary of the method: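 After a 24 h compound incubation, total RNA from MRTU-transfected HepG2 cells was converted to cDNA and reporter sequences PCR-amplified, labelled and profiled by capillary electrophoresis. Gain and loss of signal were referenced to DMSO.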

[17] = ATG_TCF_b_cat_CIS: Attagene CIS-FACTORIAL HepG2 Assay for human T-Cell-Factor with beta-catenin (TCF/b-cat) (AID 2282965); settings: HepG2 TCF/beta-catenin cis-reporter transcription, actives raise or lower the signal
Summary of the method: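 Measured: reporter mRNA in HepG2 transiently transfected with cis-promoter reporter units, 24 h after chemical addition. Fitting was bidirectional, DMSO as negative control.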

[18] = ATG_TA_CIS: Attagene CIS-FACTORIAL HepG2 Assay for human TA Basal Promoter (AID 2282964); settings: HepG2 Attagene CIS-factorial TA basal promoter reporter; actives raise or lower the signal
Summary of the method: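 Steps: transfect HepG2 with MRTUs; dose 24 h; isolate RNA, DNase-treat, reverse-transcribe; PCR and FAM-label reporter cDNA; digest with HpaI 2h at 37 C; run capillary electrophoresis. Activity fitted both directions against DMSO.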

[19] = target: Heat shock factor protein 1 (Homo sapiens) (UniProt Q00613); test: ATG_HSE_CIS: Attagene CIS-FACTORIAL HepG2 Assay for human Heat Shock Transcription Factor 1 (HSE) (AID 2282953); settings: HepG2 HSE cis-reporter, Attagene RNA transcription; actives raise or lower the signal
Summary of the method: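 Cells were transfected with cis-element-driven reporter constructs, dosed for 24 h, then total RNA was reverse-transcribed and reporter cDNA amplified, FAM-labelled and digested with HpaI. Fragments were resolved by capillary electrophoresis; gain or loss was fitted against DMSO.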

Sequence of Paired box protein Pax-6 (Homo sapiens) (P26367 whole entry, looked up): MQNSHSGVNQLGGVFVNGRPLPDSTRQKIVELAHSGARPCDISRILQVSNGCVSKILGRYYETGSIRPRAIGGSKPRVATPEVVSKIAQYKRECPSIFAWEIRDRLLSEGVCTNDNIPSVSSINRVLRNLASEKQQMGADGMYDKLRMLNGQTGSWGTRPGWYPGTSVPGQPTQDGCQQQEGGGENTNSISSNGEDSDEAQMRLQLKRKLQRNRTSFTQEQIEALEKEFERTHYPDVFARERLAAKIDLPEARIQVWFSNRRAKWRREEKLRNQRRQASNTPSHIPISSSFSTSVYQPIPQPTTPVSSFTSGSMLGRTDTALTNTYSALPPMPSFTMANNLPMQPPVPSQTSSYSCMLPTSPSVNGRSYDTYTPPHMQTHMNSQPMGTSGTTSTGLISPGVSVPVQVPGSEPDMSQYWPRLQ
Sequence of Hepatocyte nuclear factor 6 (Homo sapiens) (Q9UBC0 whole entry, looked up): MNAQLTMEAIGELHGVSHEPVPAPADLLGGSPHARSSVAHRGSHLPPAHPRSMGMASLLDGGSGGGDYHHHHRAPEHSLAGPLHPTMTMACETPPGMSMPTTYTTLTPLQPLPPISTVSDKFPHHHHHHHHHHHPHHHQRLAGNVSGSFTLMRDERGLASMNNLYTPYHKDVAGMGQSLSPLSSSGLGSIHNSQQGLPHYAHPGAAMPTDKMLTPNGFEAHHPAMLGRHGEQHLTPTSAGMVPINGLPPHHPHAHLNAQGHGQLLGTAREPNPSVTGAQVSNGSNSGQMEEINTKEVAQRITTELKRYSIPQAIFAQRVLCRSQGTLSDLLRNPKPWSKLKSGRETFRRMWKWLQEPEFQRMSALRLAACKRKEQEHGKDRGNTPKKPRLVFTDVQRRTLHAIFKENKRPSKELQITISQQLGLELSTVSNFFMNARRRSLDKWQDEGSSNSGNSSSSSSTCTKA
Sequence of Hypoxia-inducible factor 1-alpha (Homo sapiens) (Q16665 whole entry, looked up): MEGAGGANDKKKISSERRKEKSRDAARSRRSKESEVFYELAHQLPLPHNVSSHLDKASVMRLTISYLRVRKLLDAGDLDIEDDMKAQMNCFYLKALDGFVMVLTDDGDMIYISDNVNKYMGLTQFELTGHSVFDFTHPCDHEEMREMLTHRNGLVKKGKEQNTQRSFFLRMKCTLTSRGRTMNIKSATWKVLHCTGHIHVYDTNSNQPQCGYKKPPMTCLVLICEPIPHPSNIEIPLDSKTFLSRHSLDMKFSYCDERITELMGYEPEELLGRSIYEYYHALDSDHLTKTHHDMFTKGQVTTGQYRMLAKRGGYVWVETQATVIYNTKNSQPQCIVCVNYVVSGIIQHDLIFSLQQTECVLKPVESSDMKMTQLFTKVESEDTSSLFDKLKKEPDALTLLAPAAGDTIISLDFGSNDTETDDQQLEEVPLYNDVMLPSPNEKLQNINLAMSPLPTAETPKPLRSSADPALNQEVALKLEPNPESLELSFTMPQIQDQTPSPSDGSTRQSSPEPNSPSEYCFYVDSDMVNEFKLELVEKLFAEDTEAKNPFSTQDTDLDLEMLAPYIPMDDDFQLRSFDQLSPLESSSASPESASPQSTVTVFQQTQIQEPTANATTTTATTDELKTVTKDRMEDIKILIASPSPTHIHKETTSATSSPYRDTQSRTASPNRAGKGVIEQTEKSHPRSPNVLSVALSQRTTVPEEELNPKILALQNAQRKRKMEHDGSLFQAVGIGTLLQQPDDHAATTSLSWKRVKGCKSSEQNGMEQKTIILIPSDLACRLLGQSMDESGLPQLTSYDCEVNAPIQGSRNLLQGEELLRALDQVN
Sequence of Heat shock factor protein 1 (Homo sapiens) (Q00613 whole entry, looked up, the tested form may be a part): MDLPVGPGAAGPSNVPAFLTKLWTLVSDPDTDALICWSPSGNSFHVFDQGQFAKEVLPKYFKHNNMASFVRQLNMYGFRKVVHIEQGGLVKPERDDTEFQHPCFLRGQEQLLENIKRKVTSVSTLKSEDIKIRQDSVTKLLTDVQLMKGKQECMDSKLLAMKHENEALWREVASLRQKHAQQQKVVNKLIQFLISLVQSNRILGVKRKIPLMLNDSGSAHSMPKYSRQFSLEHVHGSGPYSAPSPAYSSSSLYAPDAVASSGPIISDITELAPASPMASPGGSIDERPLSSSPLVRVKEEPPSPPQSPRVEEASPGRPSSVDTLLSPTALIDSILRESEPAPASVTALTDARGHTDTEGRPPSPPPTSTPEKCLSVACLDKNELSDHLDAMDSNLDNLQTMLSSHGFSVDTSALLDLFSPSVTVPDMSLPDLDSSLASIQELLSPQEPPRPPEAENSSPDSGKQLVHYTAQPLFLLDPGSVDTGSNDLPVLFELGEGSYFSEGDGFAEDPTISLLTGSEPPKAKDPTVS
Sequence of Transcription factor Sp1 (Homo sapiens) (P08047 whole entry, looked up): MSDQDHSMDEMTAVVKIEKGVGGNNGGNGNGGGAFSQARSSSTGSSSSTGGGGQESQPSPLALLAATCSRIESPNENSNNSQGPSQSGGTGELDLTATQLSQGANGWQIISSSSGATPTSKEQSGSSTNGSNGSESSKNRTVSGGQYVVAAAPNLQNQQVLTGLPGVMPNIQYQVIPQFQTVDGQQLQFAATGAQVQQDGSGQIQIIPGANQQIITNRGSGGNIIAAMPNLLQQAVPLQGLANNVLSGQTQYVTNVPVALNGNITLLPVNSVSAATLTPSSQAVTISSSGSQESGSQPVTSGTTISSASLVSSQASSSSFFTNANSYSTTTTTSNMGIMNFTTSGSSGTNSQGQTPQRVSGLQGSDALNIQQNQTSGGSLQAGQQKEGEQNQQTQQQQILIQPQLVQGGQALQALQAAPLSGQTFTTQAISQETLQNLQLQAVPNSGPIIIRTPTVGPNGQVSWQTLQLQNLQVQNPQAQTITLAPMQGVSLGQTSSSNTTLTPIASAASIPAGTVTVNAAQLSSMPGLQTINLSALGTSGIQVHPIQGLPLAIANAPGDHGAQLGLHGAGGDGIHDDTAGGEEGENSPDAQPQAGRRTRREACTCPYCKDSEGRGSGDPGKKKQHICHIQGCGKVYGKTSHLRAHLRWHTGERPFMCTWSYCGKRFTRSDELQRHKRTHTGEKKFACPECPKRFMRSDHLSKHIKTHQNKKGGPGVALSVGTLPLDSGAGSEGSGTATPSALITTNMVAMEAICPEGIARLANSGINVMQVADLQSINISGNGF
Sequence of Signal transducer and activator of transcription 3 (Homo sapiens) (P40763 whole entry, looked up): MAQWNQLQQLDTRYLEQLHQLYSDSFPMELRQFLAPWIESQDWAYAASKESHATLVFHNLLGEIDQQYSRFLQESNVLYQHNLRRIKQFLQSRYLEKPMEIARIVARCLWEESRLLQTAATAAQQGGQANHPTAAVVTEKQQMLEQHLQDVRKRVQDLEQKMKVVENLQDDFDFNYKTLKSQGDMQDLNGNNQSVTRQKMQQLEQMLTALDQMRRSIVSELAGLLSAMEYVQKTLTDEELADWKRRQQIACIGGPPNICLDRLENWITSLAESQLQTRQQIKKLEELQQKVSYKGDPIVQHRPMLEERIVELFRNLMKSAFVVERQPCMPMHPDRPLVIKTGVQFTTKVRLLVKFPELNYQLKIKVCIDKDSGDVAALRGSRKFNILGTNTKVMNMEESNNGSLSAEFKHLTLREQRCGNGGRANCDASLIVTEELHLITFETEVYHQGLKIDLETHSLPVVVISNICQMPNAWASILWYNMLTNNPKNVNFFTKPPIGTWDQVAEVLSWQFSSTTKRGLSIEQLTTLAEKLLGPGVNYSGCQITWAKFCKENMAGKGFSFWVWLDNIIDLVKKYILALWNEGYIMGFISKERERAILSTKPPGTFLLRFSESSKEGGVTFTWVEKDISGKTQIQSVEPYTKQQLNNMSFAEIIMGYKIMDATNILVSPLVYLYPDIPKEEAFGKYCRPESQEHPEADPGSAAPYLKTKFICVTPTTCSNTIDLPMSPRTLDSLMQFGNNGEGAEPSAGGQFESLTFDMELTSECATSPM

SMILES: CCCCC(CC)COC(=O)/C=C\C(=O)OCC(CC)CCCC (stereo not given)
- outcome [1]: inactive
- outcome [2]: inactive
- outcome [3]: inactive
- outcome [4]: inactive
- AC50 [5]: 21.2 µM (active)
- AC50 [6]: 171 µM (active)
- outcome [7]: inactive
- outcome [8]: inactive
- outcome [9]: inactive
- AC50 [10]: 4.85 µM (active)
- AC50 [11]: 100 µM (active)
- AC50 [12]: 100 µM (active)
- outcome [13]: inactive
- outcome [14]: inactive
- outcome [15]: inactive
- outcome [16]: inactive
- outcome [17]: inactive

SMILES: CC(O)C(C)O (stereo not given)
- outcome [1]: inactive
- outcome [2]: inactive
- outcome [3]: inactive
- outcome [4]: inactive
- outcome [5]: inactive
- outcome [6]: inactive
- outcome [7]: inactive
- outcome [8]: inactive
- outcome [9]: inactive
- outcome [10]: inactive
- outcome [11]: inactive
- outcome [12]: inactive
- outcome [13]: inactive
- outcome [14]: inactive
- outcome [15]: inactive
- outcome [16]: inactive
- outcome [18]: inactive

SMILES: CC1(C)[C@@H]2CC[C@@]1(C)[C@H](O)C2
- outcome [1]: inactive
- outcome [2]: inactive
- outcome [3]: inactive
- outcome [4]: inactive
- AC50 [5]: 100 µM (active)
- outcome [6]: inactive
- outcome [19]: inactive
- outcome [8]: inactive
- outcome [9]: inactive
- outcome [10]: inactive
- outcome [12]: inactive
- outcome [13]: inactive
- outcome [14]: inactive
- outcome [15]: inactive
- outcome [16]: inactive
- outcome [18]: inactive
- outcome [17]: inactive

SMILES: CCC(C)CCCC(C)(C)O (stereo not given)
- outcome [1]: inactive
- outcome [2]: inactive
- outcome [3]: inactive
- outcome [4]: inactive
- outcome [5]: inactive
- outcome [6]: inactive
- outcome [19]: inactive
- outcome [9]: inactive
- outcome [11]: inactive
- outcome [12]: inactive
- outcome [13]: inactive
- outcome [14]: inactive
- outcome [15]: inactive
- outcome [18]: inactive
- outcome [17]: inactive

SMILES: COc1ccc(Nc2ccccc2)c(C)c1
- outcome [1]: inactive
- outcome [2]: inactive
- outcome [3]: inactive
- outcome [4]: inactive
- outcome [5]: inactive
- outcome [6]: inactive
- AC50 [7]: 128 µM (active)
- outcome [9]: inactive
- AC50 [10]: 26.9 µM (active)
- AC50 [11]: 67.2 µM (active)
- AC50 [12]: 51.5 µM (active)
- outcome [14]: inactive
- outcome [15]: inactive
- outcome [16]: inactive
- outcome [18]: inactive

SMILES: C=C(C)C(=O)NCCCN(C)C
- outcome [1]: inactive
- outcome [2]: inactive
- outcome [3]: inactive
- outcome [4]: inactive
- outcome [5]: inactive
- outcome [6]: inactive
- outcome [19]: inactive
- outcome [7]: inactive
- outcome [9]: inactive
- outcome [11]: inactive
- outcome [12]: inactive
- outcome [13]: inactive
- outcome [14]: inactive
- outcome [15]: inactive
- outcome [18]: inactive
- outcome [17]: inactive

SMILES: OC[C@H]1O[C@H](O[C@]2(CCl)O[C@H](CCl)[C@@H](O)[C@@H]2O)[C@H](O)[C@@H](O)[C@H]1Cl
- outcome [1]: inactive
- outcome [2]: inactive
- outcome [3]: inactive
- outcome [4]: inactive
- outcome [5]: inactive
- outcome [6]: inactive
- outcome [7]: inactive
- outcome [9]: inactive
- outcome [10]: inactive
- outcome [12]: inactive
- outcome [13]: inactive
- outcome [14]: inactive
- outcome [15]: inactive
- outcome [16]: inactive
- outcome [18]: inactive
- outcome [17]: inactive

SMILES: Cc1ccc2ccccc2n1
- outcome [1]: inactive
- outcome [2]: inactive
- outcome [3]: inactive
- outcome [4]: inactive
- outcome [5]: inactive
- outcome [6]: inactive
- outcome [7]: inactive
- outcome [8]: inactive
- outcome [9]: inactive
- AC50 [10]: 58.9 µM (active)
- outcome [11]: inactive
- outcome [12]: inactive
- outcome [14]: inactive
- outcome [15]: inactive
- outcome [16]: inactive
- outcome [18]: inactive
- outcome [17]: inactive
